BoNT-A LC inh2: blocks Botulinum neurotoxin A light chain protease; multiplex microsphere protease substrate cleavage, flow cytometry; inhibition, % at 10 µM; 0.17% of 360,000 active; note: plate controls were buffer without enzyme for full effect and enzyme alone for no effect
Bead autofluor: counter-screen for toxin protease inhibitors: compound fluorescence | fluorescence intensity (concentration not given with the values) | compound autofluorescence counterscreen, microsphere flow cytometry; active compounds read high | 3.1% of 360,000 active; in the data active = fluorescence intensity above about 16000; inconclusive = no clear call, values can overlap the other calls
Anthrax LF prot: blocks Bacillus anthracis lethal factor protease | P15917 | multiplex microsphere protease cleavage assay, LF | inhibition, % at 10 µM | AID 588501 | 0.12% of 360,000 active; note: plate controls were buffer without enzyme for full effect and enzyme alone for no effect
BoNT-F LC inh: inhibitors of Botulinum neurotoxin F light chain protease; AID 588497; inhibition, % at 10 µM; Multiplex microsphere protease cleavage assay, flow cytometry; 0.22% of 360,000 active; in the data active = inhibition above about 35%, passing the limit was not always enough; inconclusive = no clear call, values can overlap the other calls; note: plate controls were buffer without enzyme for full effect and enzyme alone for no effect
The depositor's hits bear a star; ? = inconclusive; ! = not active in a repeat. Compounds with a hit are over-represented: about 3.5% of the library has one in this group of screens. Cut-off read from the data, not from the text of the source, unless noted: active = inhibition above about 30%; inconclusive = no clear call, values can overlap the other calls; inactive = below that.

SMILES	BoNT-A LC inh2	Bead autofluor	Anthrax LF prot	BoNT-F LC inh
O=CNCCCc1nc2ccccc2n1Cc1ccccc1	-1	16906*	-3	1
Cc1nn(C)cc1CNC(=O)c1ccccc1Br	?	16520*	-2	2
COc1ccc(C(=O)NC(CC(C)C)C(=O)O)cc1OC (configuration not stated)	?	20991*	-3	-4
Cc1ccc2nc(C)cc(C(=O)N3CCCC(N4CCN(c5ccccc5C)CC4)C3)c2c1 (configuration not stated)	0	5935	-4	0
Cc1sc2ncn(CC(=O)NCC(=O)N(C)Cc3ccccc3)c(=O)c2c1C	1	22315*	-2	2
O=C(Nc1ncn[nH]1)c1ccc(Cl)c(Cl)c1	0	6532	2	-3
COc1ccccc1N(CC(=O)NCc1ccccc1)S(=O)(=O)c1cccs1	0	3930	-6	6
Cc1ccccc1NS(=O)(=O)c1cc(C(=O)N2CCc3ccccc3C2)ccc1C	?	25113*	-3	-5
O=C(c1cccc(Br)c1)N1CCN(C(=O)N2CCCCC2)CC1	-2	9790	0	-20
Cn1c(=O)c2c(nc(SCC(=O)NC34CC5CC(CC(C5)C3)C4)n2C)n(C)c1=O	-1	23851*	0	-3
O=C(NCCc1ccccc1)c1cccnc1	0	3365	-1	0
COc1cccc(NC(=O)NC2CCN(Cc3nnnn3Cc3ccc(F)cc3)CC2)c1	-2	10898	5	-6
C[C@H](NS(=O)(=O)c1ccc2c(c1)OCCCO2)C(=O)N1CCN(c2ccc(F)cc2)CC1	0	3013	-6	-3
N#Cc1ccc(CN2CCN(C(=O)CN3C(=O)NC4(CCCC4)C3=O)CC2)cc1	0	4074	4	5
O=C(NC(=S)Nc1ccc(CN2CCOCC2)cc1)c1ccc(-c2cccc(Cl)c2)o1	0	5228	-6	4
Cc1ccccc1C(=O)N1CCN(c2ccc(NC(=O)c3ccco3)cc2Cl)CC1	-1	3420	5	0
O=C1CCC[C@@H]2C=C[C@H](c3ccc(Br)cc3)[C@H]3CCN1[C@@H]32	-1	4241	-12	-8
Cc1cccc(S(=O)(=O)C(C#N)c2nc3ccccc3nc2N2CCCC2)c1 (configuration not stated)	5	3725	0	-8
O=C(NC1CCCC1)C(c1ccco1)N(Cc1ccccc1)C(=O)c1csnn1 (configuration not stated)	?	20226*	-1	-2
Cc1ccc2nc(NC(=O)CCNS(=O)(=O)c3cccs3)sc2c1	0	10854	-8	9
O=C(CN1CCc2ccccc2C1)N1CCN(S(=O)(=O)c2ccccc2)CC1	1	?	-12	-2
CCOc1ccc(C(C)=O)cc1COC(=O)c1ccccc1C(=O)N(C)Cc1ccccc1	-3	?	-2	-9
COC(=O)CNC(=S)NC(=O)c1ccc(C(C)(C)C)cc1	-1	4512	-4	-1
CCOC(=O)C1C2C=CC3(CN(Cc4cccs4)C(=O)C13)O2 (configuration not stated)	1	2963	4	5
COC(=O)/C(=C1/Oc2ccc(C(C)(C)C)cc2S1)C(F)(F)F	0	2618	-1	2
SMILES	BoNT-A LC inh2	Bead autofluor	Anthrax LF prot	BoNT-F LC inh
CCOC(=O)c1nn(-c2ccccc2)c2nc(-c3ccc(OC)cc3)c(C#N)c(=O)n12	0	2378	-2	-8
COc1cc2cc(CN(C(=O)NC3CCCCC3)C3CCCC3)c(=O)[nH]c2cc1OC	1	2367	3	-7
O=C(O)CC1S/C(=N/N=C/c2ccc(-c3ccccc3[N+](=O)[O-])o2)NC1=O (configuration not stated)	-1	23815*	-1	-3
CCc1c(C)c(C#N)c2nc3ccccc3n2c1NCCN(C)C	7	17739*	-7	7
O=C(COC(=O)c1ccc2ncsc2c1)Nc1ccccc1Br	0	3879	0	-2
COc1cc(C2=NOC(C(=O)NCc3ccc(F)cc3)C2)cc(OC)c1OC (configuration not stated)	-2	17938*	0	-6
COc1ccc2cc(C3(C)NC(=O)N(CC(=O)NCc4ccco4)C3=O)ccc2c1 (configuration not stated)	1	21910*	-2	1
COc1cc(C(c2c(C)[nH][nH]c2=O)c2c(C)[nH][nH]c2=O)ccc1OS(=O)(=O)c1ccccc1	-1	16308*	-4	-5
COc1ccccc1NS(=O)(=O)c1cc(C(=O)NCc2ccco2)ccc1C	9	17992*	2	16
Cc1ccc(S(=O)(=O)N2CCOC2CNC(=O)C(=O)NCCN(C)C)cc1 (configuration not stated)	3	5714	-4	-13
COc1cccc(N2CCN(Cc3cccnc3)CC2)c1	0	20710*	-4	-4
CC(C)N(C(=O)CSc1nnc(-c2cc3ccccc3cc2O)n1Cc1ccco1)C(C)C	?	20006*	1	-1
Cc1ccc(Cn2c(CN3CC(C)OC(C)C3)nc3c2c(=O)[nH]c(=O)n3C)cc1 (configuration not stated)	0	20485*	-3	0
CCO/C=C1/C(=O)N(C(C)=O)c2ccccc21	?	22792*	-1	-3
COc1ccc(S(=O)(=O)N(C)[C@H]2C[C@H]3c4cc(N5CCN(C)CC5)ccc4CCN3C(=O)[C@H]2[C@H](C)O)cc1	0	3027	-10	-4
Cc1cc(C)cc(N=c2c([N+](=O)[O-])nn(-c3cccc(Cl)c3)n2O)c1	1	22853*	0	1
COc1cc(-n2cnnn2)ccc1S(=O)(=O)N1CCOCC1	?	22844*	1	-2
Cc1cc(Cl)cc2c1NC(=O)[C@]21[C@@H]2C(=O)N(Cc3ccccc3)C(=O)[C@@H]2[C@@H]2CCCN21	2	3642	0	-10
CN(Cc1ccccc1)C(=O)c1cccc(NC(=O)Cc2cccc([N+](=O)[O-])c2)c1	0	4134	-2	1
CCOc1ccc(-n2cnnn2)cc1S(=O)(=O)NCc1ccccc1	-1	13747	0	-6
CCOC(=O)c1sc(=S)n(-c2ccccc2)c1N	0	2359	0	5
COCCCn1c(=N)c(C(=O)NCc2ccc3c(c2)OCO3)cc2c(=O)n3ccccc3nc21	1	22332*	0	-1
O=C(Nc1ccccc1)NC1(C(=O)NCc2ccco2)CCCCC1	-3	17118*	-8	-6
Cc1ccc(N2CC(C(=O)Oc3cccc(N4C(=O)CCC4=O)c3)CC2=O)cc1 (configuration not stated)	-2	21129*	-3	-4
COc1ccc(C)cc1NC(=O)c1cc2ccccc2o1	?	23609*	-6	-4
O=C(c1ccc(Cl)c(S(=O)(=O)N2CCCC2)c1)N1CCCC(C(F)(F)F)C1 (configuration not stated)	4	?	-2	?
O=S(=O)(c1cc(Cl)ccc1Cl)N1CCNCC1	-5	20984*	-2	-11
CCOc1cc2[nH]c(=S)n(C(C)C)c(=O)c2cc1OCC	0	21566*	-5	-3
CCOC(=O)Cn1c(=O)oc2cc(S(=O)(=O)Nc3cc(OCC)ccc3OCC)ccc21	?	16486*	-3	-3
